Measurements reported in PubChem BioAssay (Tox21).
Records with an inconclusive call do not appear. Entries that show only a call come without a potency. Calls of active or inactive are those of the source. Unless noted, calls come from the whole dose curve.

Experiments:
[1] = qHTS assay to identify small molecule antagonists of the sonic hedgehog signaling (Shh) pathway (AID 1259369); settings: NIH/3T3 Gli1-Luc reporter, Shh antagonist, luminescence 24 h; series mostly up to 92.4 µM; note: nearly all actives have a fitted effect of over 45% in size; note: potency is the fitted concentration of half-maximal effect
Method in brief: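 Stable Gli1-Luc reporter NIH/3T3 clone; quantitative HTS in stimulated mode with conditioned medium. Luminescence measured after 24hr compound treatment at 37 C.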

[2] = target: Estrogen receptor beta (Homo sapiens) (UniProt Q92731); test: qHTS assay to identify small molecule agonists of the estrogen receptor beta (ER-beta) signaling pathway (AID 1259377; active = well fitted activation curve with a large enough effect in the signal ratio in the repeat runs, not every such curve was filed as active; the % refers to the signal ratio); settings: ER-beta-UAS-bla HEK293T, beta-lactamase FRET ratio, 16 h; series mostly up to 92.4 µM
Method in brief: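 Agonist mode cell assay in GripTite HEK293T cells expressing an ER-beta fusion that drives beta-lactamase from an Upstream Activator Sequence; 16 hr compound exposure at 37C, then 2 h LiveBLAzer B/G FRET substrate at room temperature, fluorescence read-out.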

[3] = target: Estrogen receptor beta (Homo sapiens) (UniProt Q92731); test: qHTS assay to identify small molecule antagonists of the estrogen receptor beta (ER-beta) signaling pathway (AID 1259378; active = well fitted inhibition curve with a large enough effect in the signal ratio in the repeat runs, not every such curve was filed as active; the % refers to the signal ratio); settings: ER-beta-UAS-bla HEK293T, beta-lactamase FRET ratio, 16 h; series mostly up to 92.4 µM
Method in brief: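 ER-beta-UAS-bla HEK293T (GripTite) cells in 2% charcoal-stripped FBS medium were preincubated 6 hr at 37C, dosed with compound, then stimulated with 1 nM E2 (final) for 16 hr; beta-lactamase reporter read by B/G FRET fluorescence after 2 hr substrate loading.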

[4] = qHTS assay to identify small molecule agonists of the androgen receptor (AR) signaling pathway in the presence of an antagonist - cell viability counter screen (AID 1259379; active = well fitted curve in the direction sought with a large enough effect in the repeat runs; an effect the other way counts as inactive or inconclusive;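 note: MDA-kb2 human breast cancer cells carrying an MMTV luciferase reporter; nearly all actives have a fitted effect of over 25% in size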); settings: MDA-kb2 viability, CellTiter-Fluor, 16 h; series mostly up to 92.4 µM
Method in brief: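 Nilutamide-containing (3.0uM final) MDA-kb2 cultures, 3,000 cells/well, were treated with compounds across 15 concentrations. After 16 hr at 37C with no CO2, cell viability was determined by CellTiter-Fluor fluorescence in the luciferase assay wells.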

[5] = qHTS assay to identify small molecule agonists of the estrogen receptor beta (ER-beta) signaling pathway - cell viability counter screen (AID 1259380; active = well fitted curve in the direction sought with a large enough effect in the repeat runs; an effect the other way counts as inactive or inconclusive; note: nearly all actives have a fitted effect of over 30% in size); settings: ER-beta-bla HEK293T viability, CellTiter-Glo luminescence, 16 h; series mostly up to 92.4 µM
Method in brief: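 Steps: plate ER-beta-UAS-bla HEK293T cells, rest 6 hr; add compounds in DMSO; incubate 16 hr at 37C, 5% CO2; add FRET substrate 2 hr; add CellTiter-Glo, wait 30 min at room temperature; read luminescence.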

[6] = qHTS assay to identify small molecule antagonists of the estrogen receptor beta (ER-beta) signaling pathway - cell viability counter screen (AID 1259382; active = well fitted curve in the direction sought with a large enough effect in the repeat runs; an effect the other way counts as inactive or inconclusive; note: nearly all actives have a fitted effect of over 55% in size); settings: ER-beta-UAS-bla HEK293T viability, CellTiter-Glo luminescence, 16 h; series mostly up to 92.4 µM
Method in brief: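 Viability is scored by CellTiter-Glo luminescence (30 min, room temperature) in ER-beta-UAS-bla HEK293T wells already read for reporter fluorescence. Compound exposure lasts 16 hr at 37C alongside 1nM 17-beta-estradiol in charcoal-stripped serum medium.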

[7] = target: Estrogen receptor (Homo sapiens) (UniProt P03372); test: qHTS assay to identify small molecule agonists of the estrogen receptor alpha (ER-alpha) signaling pathway in the presence of an antagonist (AID 1259383); settings: VM7Luc4E2 cells, ERE-luciferase, +ICI-182,780, 22 h; series mostly up to 92.4 µM; note: top concentration of the series differs between compounds; nearly all actives have a fitted effect of over 15% in size
Method in brief: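 Readout was ERE-driven luciferase luminescence in VM7Luc4E2 cells, which express full-length ER-alpha endogenously. Compounds were tested at 15 concentrations for 22hr alongside 10.0nM ICI-182,780 (final concentration).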

[8] = qHTS assay to identify small molecule agonists or antagonists of the thyroid stimulating hormone receptor (TSHR) signaling pathway - wild type cell line counter screen (AID 1259384); settings: HEK293 wild type, cAMP HTRF counter-screen; series mostly up to 92.4 µM
Method in brief: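 Wild-type HEK293 cells were plated 18 h at 37 C/5% CO2, pin-dosed with compound plus Ro20-1724 medium, held 30 min at room temperature, then given cAMP-d2 and anti-cAMP-cryptate; fluorescence was read after 1 h. Fifteen concentrations, triplicate.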

[9] = target: Thyrotropin receptor (Homo sapiens) (UniProt P16473); test: qHTS assay to identify small molecule antagonists of the thyroid stimulating hormone receptor (TSHR) signaling pathway (AID 1259385); settings: TSHR-HEK293 cAMP HTRF, TSH-stimulated antagonist mode; series mostly up to 92.4 µM; note: nearly all actives have a fitted effect of over 20% in size; note: potency is the fitted concentration of half-maximal effect
Method in brief: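 TSHR-HEK293 cells were plated and held 18 h at 37C/5% CO2, then given compound plus Ro20-1724 and stimulated with TSH at 1.5 ng/mL final. After 30 min at room temperature, cAMP was detected with cAMP-d2/anti-cAMP-cryptate (1 h) by fluorescence.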

[10] = target: Androgen receptor (Homo sapiens) (UniProt P10275); test: qHTS assay to identify small molecule agonists of the androgen receptor (AR) signaling pathway in the presence of an antagonist (AID 1259381); settings: MDA-kb2 MMTV-luciferase, AR agonist + nilutamide, 16 h; series mostly up to 92.4 µM; note: nearly all actives have a fitted effect of over 15% in size
Method in brief: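 Reporter-gene luminescence from MDA-kb2 cells exposed 16hr at 37C (0% CO2) to 15-point compound titrations with 3.0uM final nilutamide as AR antagonist.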

Sequence of Estrogen receptor (Homo sapiens) (P03372 whole entry, looked up): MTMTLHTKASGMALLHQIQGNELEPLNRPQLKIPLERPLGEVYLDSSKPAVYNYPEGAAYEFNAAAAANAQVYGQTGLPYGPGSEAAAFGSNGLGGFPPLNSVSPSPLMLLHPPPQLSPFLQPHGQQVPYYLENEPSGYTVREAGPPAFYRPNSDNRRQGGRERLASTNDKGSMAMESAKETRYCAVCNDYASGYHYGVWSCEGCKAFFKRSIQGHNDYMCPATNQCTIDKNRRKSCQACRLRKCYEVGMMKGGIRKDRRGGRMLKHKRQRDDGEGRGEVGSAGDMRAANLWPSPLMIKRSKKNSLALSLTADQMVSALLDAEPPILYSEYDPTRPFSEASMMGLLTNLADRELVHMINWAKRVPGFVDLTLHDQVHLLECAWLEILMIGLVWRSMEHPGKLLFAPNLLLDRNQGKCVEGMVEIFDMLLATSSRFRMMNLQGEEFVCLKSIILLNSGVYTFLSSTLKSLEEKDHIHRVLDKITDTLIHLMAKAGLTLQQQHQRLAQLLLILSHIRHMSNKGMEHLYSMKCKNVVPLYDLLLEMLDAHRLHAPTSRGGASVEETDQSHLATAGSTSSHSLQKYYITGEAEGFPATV
Sequence of Androgen receptor (Homo sapiens) (P10275 whole entry, looked up): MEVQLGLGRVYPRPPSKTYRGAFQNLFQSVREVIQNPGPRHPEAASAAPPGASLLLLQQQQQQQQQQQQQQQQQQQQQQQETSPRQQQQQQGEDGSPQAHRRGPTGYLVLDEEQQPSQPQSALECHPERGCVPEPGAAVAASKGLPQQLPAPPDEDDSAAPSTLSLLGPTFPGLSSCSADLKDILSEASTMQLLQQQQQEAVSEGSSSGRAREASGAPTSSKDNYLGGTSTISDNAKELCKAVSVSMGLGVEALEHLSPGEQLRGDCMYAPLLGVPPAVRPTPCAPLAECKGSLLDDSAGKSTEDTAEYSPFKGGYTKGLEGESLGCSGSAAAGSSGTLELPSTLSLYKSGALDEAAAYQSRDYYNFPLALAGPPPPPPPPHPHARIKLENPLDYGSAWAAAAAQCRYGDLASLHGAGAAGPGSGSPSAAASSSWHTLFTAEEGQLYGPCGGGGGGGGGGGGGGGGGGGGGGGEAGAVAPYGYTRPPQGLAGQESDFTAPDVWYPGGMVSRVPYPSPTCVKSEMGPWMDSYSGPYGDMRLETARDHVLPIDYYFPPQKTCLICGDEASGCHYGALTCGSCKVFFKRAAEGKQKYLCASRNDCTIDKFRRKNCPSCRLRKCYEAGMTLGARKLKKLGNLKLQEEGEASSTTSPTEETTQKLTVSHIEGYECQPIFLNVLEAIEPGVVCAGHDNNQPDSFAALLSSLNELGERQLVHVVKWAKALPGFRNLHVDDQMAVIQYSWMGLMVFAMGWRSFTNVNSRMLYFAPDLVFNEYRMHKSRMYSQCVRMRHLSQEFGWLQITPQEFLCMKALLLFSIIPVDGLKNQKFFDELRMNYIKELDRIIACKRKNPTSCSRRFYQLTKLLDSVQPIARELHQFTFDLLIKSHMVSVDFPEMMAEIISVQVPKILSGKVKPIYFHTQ
Sequence of Thyrotropin receptor (Homo sapiens) (P16473 whole entry, looked up): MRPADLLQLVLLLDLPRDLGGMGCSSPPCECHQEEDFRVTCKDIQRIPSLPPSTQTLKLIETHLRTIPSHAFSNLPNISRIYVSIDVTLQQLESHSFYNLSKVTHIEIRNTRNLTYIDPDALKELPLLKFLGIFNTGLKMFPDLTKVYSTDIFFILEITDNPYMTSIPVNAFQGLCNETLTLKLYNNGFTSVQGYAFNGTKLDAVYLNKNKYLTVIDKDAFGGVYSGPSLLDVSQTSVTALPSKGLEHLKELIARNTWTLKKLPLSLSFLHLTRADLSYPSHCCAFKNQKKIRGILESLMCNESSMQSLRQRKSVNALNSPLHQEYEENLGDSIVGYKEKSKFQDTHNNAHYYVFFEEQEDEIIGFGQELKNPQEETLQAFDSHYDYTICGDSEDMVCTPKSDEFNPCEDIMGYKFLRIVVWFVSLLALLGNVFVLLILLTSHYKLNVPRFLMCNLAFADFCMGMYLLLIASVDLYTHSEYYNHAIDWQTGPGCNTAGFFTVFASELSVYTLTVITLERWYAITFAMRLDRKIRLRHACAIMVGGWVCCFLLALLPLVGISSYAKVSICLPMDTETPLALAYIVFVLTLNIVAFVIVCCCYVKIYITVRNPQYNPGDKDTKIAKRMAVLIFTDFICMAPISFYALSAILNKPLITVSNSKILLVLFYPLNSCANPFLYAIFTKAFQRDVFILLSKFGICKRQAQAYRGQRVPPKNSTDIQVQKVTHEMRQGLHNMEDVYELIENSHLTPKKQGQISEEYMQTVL
Sequence of Estrogen receptor beta (Homo sapiens) (Q92731 whole entry, looked up, the tested form may be a part): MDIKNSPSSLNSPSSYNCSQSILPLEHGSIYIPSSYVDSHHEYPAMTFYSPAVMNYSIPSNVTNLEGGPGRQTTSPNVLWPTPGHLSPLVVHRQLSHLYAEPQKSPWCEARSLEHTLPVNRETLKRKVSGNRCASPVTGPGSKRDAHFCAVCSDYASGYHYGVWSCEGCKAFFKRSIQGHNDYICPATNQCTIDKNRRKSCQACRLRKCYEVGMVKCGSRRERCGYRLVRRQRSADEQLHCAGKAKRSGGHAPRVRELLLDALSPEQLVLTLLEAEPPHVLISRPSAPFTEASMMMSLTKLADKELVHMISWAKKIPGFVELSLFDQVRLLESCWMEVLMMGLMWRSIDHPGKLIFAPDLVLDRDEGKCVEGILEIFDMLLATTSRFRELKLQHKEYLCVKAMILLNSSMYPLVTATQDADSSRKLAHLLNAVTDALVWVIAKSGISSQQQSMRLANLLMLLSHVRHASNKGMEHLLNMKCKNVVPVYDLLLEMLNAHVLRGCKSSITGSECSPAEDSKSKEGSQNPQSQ

SMILES	Potency [1]	outcome [2]	Potency [3]	Potency [4]	Potency [5]	Potency [6]	Potency [7]	Potency [8]	Potency [9]	Potency [10]
CCOC(=O)NC(=S)Nc1ccccc1NC(=S)NC(=O)OCC	inactive	inactive	inactive	inactive	inactive	–	–	–	–	–
CCOC(=O)N(C)C(=O)CSP(=S)(OCC)OCC	inactive	inactive	inactive	inactive	inactive	inactive	–	–	–	–
CCOP(=S)(OCC)SCSc1ccc(Cl)cc1	inactive	inactive	inactive	inactive	inactive	inactive	inactive	inactive	30.6 µM (active)	–
CC(C)(C)NCC(O)c1cc(Cl)c(N)c(Cl)c1 (configuration not stated)	inactive	inactive	inactive	inactive	inactive	inactive	–	–	inactive	inactive
ClC(Cl)(Cl)C(Cl)(Cl)Cl	inactive	inactive	inactive	inactive	inactive	–	–	–	–	–
COc1ncc(F)c2nc(S(=O)(=O)Nc3c(F)cccc3F)nn12	inactive	inactive	inactive	inactive	inactive	inactive	inactive	inactive	inactive	inactive
CC(=O)CC(c1ccc(Cl)cc1)c1c(O)c2ccccc2oc1=O (configuration not stated)	inactive	inactive	inactive	inactive	inactive	inactive	inactive	–	–	–
CCOC(=O)CP(=O)(OCC)OCC	inactive	inactive	inactive	inactive	inactive	inactive	inactive	inactive	inactive	–
O=P(O)(Oc1ccccc1)Oc1ccccc1	inactive	inactive	inactive	inactive	inactive	inactive	inactive	inactive	inactive	–
ClC(Cl)C(Cl)Cl	inactive	inactive	inactive	inactive	inactive	inactive	inactive	–	–	–
CC(Cl)(Cl)[N+](=O)[O-]	inactive	inactive	inactive	inactive	inactive	inactive	inactive	inactive	inactive	inactive
CC(COc1ccc(Oc2ccccc2)cc1)Oc1ccccn1 (configuration not stated)	inactive	inactive	inactive	inactive	inactive	inactive	–	inactive	–	inactive
CC(C)(C)C(=O)C(Oc1ccc(Cl)cc1)n1cncn1 (configuration not stated)	inactive	inactive	inactive	inactive	inactive	inactive	inactive	–	–	–
OCCBr	inactive	inactive	inactive	inactive	inactive	inactive	inactive	inactive	inactive	–
N#Cc1c(Cl)cccc1Cl	inactive	inactive	inactive	inactive	inactive	inactive	inactive	–	–	–
CCC(C)n1c(=O)[nH]c(C)c(Br)c1=O (configuration not stated)	inactive	inactive	inactive	inactive	inactive	inactive	inactive	inactive	–	–
OCCSCSCCO	inactive	inactive	inactive	inactive	inactive	inactive	inactive	inactive	inactive	–
Nc1ccccc1Cl	inactive	inactive	inactive	inactive	inactive	inactive	inactive	inactive	inactive	inactive
CN(N=O)C(N)=O	inactive	inactive	inactive	inactive	inactive	inactive	–	–	–	–
CCCCN(CCCCO)N=O	inactive	inactive	inactive	inactive	inactive	inactive	inactive	inactive	inactive	–
O=C1OC(c2ccc(O)c(S(=O)(=O)O)c2)(c2ccc(O)c(S(=O)(=O)O)c2)c2c(Br)c(Br)c(Br)c(Br)c21	inactive	inactive	inactive	inactive	inactive	inactive	inactive	inactive	inactive	–
Cc1cnc[nH]1	inactive	inactive	inactive	inactive	inactive	–	–	inactive	inactive	inactive
COC(=O)C(c1ccccc1)C1CCCCN1 (configuration not stated)	inactive	inactive	inactive	inactive	inactive	inactive	inactive	inactive	inactive	inactive
CN1C(=S)CN=C(c2ccccc2)c2cc(Cl)ccc21	6.68 µM (active)	inactive	inactive	inactive	inactive	inactive	inactive	inactive	inactive	–
CNC(=O)Oc1ccccc1C1OCCO1	inactive	inactive	inactive	inactive	inactive	inactive	inactive	–	–	inactive
O=NN1CCCCC1	inactive	inactive	inactive	inactive	inactive	inactive	–	inactive	inactive	inactive
c1cc2c(c(N3CCNCC3)c1)OCCO2	inactive	inactive	inactive	inactive	inactive	inactive	inactive	inactive	inactive	inactive

SMILES	Potency [1]	outcome [2]	Potency [3]	Potency [4]	Potency [5]	Potency [6]	Potency [7]	Potency [8]	Potency [9]	Potency [10]
CC1(C)C(=O)NC(=O)NC1=O	inactive	inactive	inactive	inactive	inactive	inactive	inactive	inactive	inactive	–
O=C1OC(=O)C2C1C1(Cl)C(Cl)=C(Cl)C2(Cl)C1(Cl)Cl (configuration not stated)	inactive	inactive	inactive	inactive	inactive	inactive	inactive	inactive	inactive	–
OC(Cn1cncn1)(c1ccc(F)cc1)c1ccccc1F (configuration not stated)	inactive	inactive	inactive	inactive	inactive	inactive	inactive	inactive	inactive	–
N#CCNCC#N	inactive	inactive	inactive	inactive	inactive	inactive	inactive	inactive	inactive	–
N#CC(Cl)(Cl)Cl	inactive	inactive	inactive	inactive	inactive	–	–	–	–	inactive
c1ccc(N2CCNCC2)cc1	inactive	inactive	inactive	inactive	inactive	inactive	–	inactive	inactive	inactive
N#CCCC#N	inactive	inactive	inactive	inactive	inactive	inactive	inactive	–	–	–
Cc1ncsc1CCCl	inactive	inactive	inactive	inactive	inactive	inactive	inactive	inactive	inactive	–
O=CNC(N1CCN(C(NC=O)C(Cl)(Cl)Cl)CC1)C(Cl)(Cl)Cl (configuration not stated)	inactive	inactive	inactive	inactive	inactive	inactive	–	inactive	inactive	inactive
c1cc[c]([Hg][c]2ccccc2)cc1	0.545 µM (active)	inactive	inactive	inactive	inactive	inactive	–	inactive	inactive	inactive
COP(=S)(OC)Oc1c(Cl)cc(C)cc1Cl	inactive	inactive	inactive	inactive	inactive	inactive	–	inactive	54.5 µM (active)	–
CS(=O)(=O)c1cc(C(F)(F)F)ccc1C(=O)c1cnoc1C1CC1	inactive	inactive	inactive	inactive	inactive	inactive	inactive	–	inactive	–
CC1CCCCC1NC(=O)Nc1ccccc1 (configuration not stated)	inactive	inactive	inactive	inactive	inactive	inactive	inactive	inactive	inactive	–
O=[N+]([O-])c1ccc2c3c(cccc13)CC2	21.7 µM (active)	inactive	inactive	inactive	inactive	inactive	inactive	inactive	inactive	–
CCCSC(=O)Cl	inactive	inactive	inactive	inactive	inactive	inactive	–	inactive	inactive	–
C[C@@H]1CN(C2CCC(C#N)(c3ccc(F)cc3)CC2)CC[C@]1(C(=O)O)c1ccccc1 (some centres not stated)	inactive	inactive	inactive	inactive	inactive	inactive	–	inactive	inactive	–
CCOP(=S)(OCC)Oc1ncn(-c2ccccc2)n1	inactive	inactive	inactive	inactive	–	inactive	inactive	inactive	inactive	inactive
CC(=O)Nc1cc([As](=O)(O)O)ccc1O	inactive	inactive	inactive	inactive	inactive	inactive	–	inactive	inactive	–
COC(=O)c1ccccc1S(=O)(=O)NC(=O)Nc1nc(C)cc(C)n1	inactive	inactive	inactive	inactive	inactive	inactive	–	inactive	inactive	–
NC1=NC(=O)C(c2ccccc2)O1 (configuration not stated)	inactive	inactive	inactive	inactive	inactive	inactive	–	inactive	inactive	–
COc1cc(C[C@@H](C)N)c(OC)cc1C	inactive	inactive	inactive	inactive	inactive	–	inactive	inactive	inactive	–
C[C@]12CC[C@H]3[C@@H](CC=C4C[C@@H](O)CC[C@@]43C)[C@@H]1CC[C@@H]2O	inactive	inactive	inactive	inactive	–	inactive	–	–	–	–
CCC(C)(C)c1cc(-n2nc3ccccc3n2)c(O)c(C(C)(C)CC)c1	inactive	inactive	inactive	inactive	–	inactive	–	inactive	inactive	inactive
CCC1(c2ccccc2)C(=O)N=C(O)NC1=O (configuration not stated)	inactive	inactive	inactive	inactive	inactive	–	inactive	inactive	inactive	–
ClCCOCOCCCl	inactive	inactive	inactive	inactive	inactive	–	–	inactive	inactive	–
O=C1CN=C(c2ccccc2)c2cc([N+](=O)[O-])ccc2N1	inactive	inactive	inactive	inactive	inactive	–	inactive	inactive	inactive	–
CCOC(=O)C1(c2ccccc2)CCN(CCc2ccc(N)cc2)CC1	inactive	inactive	inactive	inactive	–	inactive	inactive	inactive	inactive	inactive
